The list is not random: actives were taken first. Their share in the collection is about 3.3%.
MazF activator – MazEF (E. coli) toxin RNase activation; P0AE70; FAM/BHQ RNA-DNA oligo cleavage fluorescence, 5 h; activation, % at 20 µM; 350,000 compounds, 0.32% hits; AID 504720; in the data active = activation above about 50%
BoNT-A LC inh2 – BoNT A light chain protease inhibition. multiplex microsphere protease substrate cleavage, flow cytometry. inhibition, % at 10 µM. 360,000 compounds, 0.17% hits. AID 588499; also: plate controls were buffer without enzyme for full effect and enzyme alone for no effect
Bead autofluor – flagged as autofluorescent in microsphere protease counterscreen. compound autofluorescence counterscreen, microsphere flow cytometry; hits give high values. fluorescence intensity (test concentration not listed). 360,000 compounds, 3.1% hits. AID 624483; in the data active = fluorescence intensity above about 16000; inconclusive = no clear call, values can overlap the other calls
BoNT-F LC inh – blocks Botulinum neurotoxin F light chain protease. Multiplex microsphere protease cleavage assay, flow cytometry. inhibition, % at 10 µM. 360,000 compounds, 0.22% hits; in the data active = inhibition above about 35%, passing the limit was not always enough; inconclusive = no clear call, values can overlap the other calls; also: plate controls were buffer without enzyme for full effect and enzyme alone for no effect
Anthrax LF prot – blocks Bacillus anthracis lethal factor protease. multiplex microsphere protease cleavage assay, LF. 360,000 compounds, 0.12% hits. P15917. AID 588501. inhibition, % at 10 µM; also: plate controls were buffer without enzyme for full effect and enzyme alone for no effect
PriA SSB inh – K. pneumoniae PriA-SSBct interaction inhibition; AlphaScreen SSBct-PriA binding, biotinylated peptide; inhibition, % at 33 µM; 430,000 compounds, 0.6% hits; AID 1272365; in the data active = inhibition mostly above about 37%, no sharp cut-off; inactive = mostly below about 20%;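 also: plate controls were negative control peptide for no effect and reference peptide for full effect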
* = called active by the depositor; ? = inconclusive; nt = no result given; + = active, no number. Rule as the data show it, unless noted: active = inhibition above about 30%; inconclusive = no clear call, values can overlap the other calls; inactive = below that.

SMILES	MazF activator	BoNT-A LC inh2	Bead autofluor	BoNT-F LC inh	Anthrax LF prot	PriA SSB inh
C=CCNC(=S)NNC(=O)c1cccn(Cc2ccc(Cl)cc2Cl)c1=O	-10.1	?	22647*	-3.7	-1.9	1.2
COc1ccc(Nc2nc(N)nc(CN3CCOCC3)n2)cc1	3.5	0.0	2650	0.6	-1.5	-11.2
CN1CCc2[nH]c3ccc(C(=O)NN)cc3c2C1	-4.3	4.0	20838*	-2.5	-1.5	-2.2
O=C(Nc1ccc(S(=O)(=O)N2CCCCCC2)cc1)Nc1cccc(Cl)c1	nt	nt	nt	nt	nt	-9.0
CCCOc1cc(O)c(-c2n[nH]c(C)c2Oc2ccccc2)cc1CC	nt	nt	nt	nt	nt	11.0
COc1ccc(S(=O)(=O)N2CCCC[C@@H]2CC(=O)Nc2ccc(Br)c(C)c2)cc1	nt	nt	nt	nt	nt	-19.0
COc1cc(SC)ccc1C(=O)NCCOc1ccc(Cl)cc1	3.4	-0.3	2391	-0.9	-1.1	-7.9
CCOc1ccc(C)cc1S(=O)(=O)NCC(C)(O)CSC (configuration not stated)	nt	nt	nt	nt	nt	-3.0
O=C(Nc1ccc(F)cc1)Nc1ccc(Nc2ccc(-n3cccn3)nn2)cc1	nt	nt	nt	nt	nt	-6.0
C=CCn1cccc(/C=C/C(=O)c2ccc(C(C)(C)C)cc2)c1=S	4.1	29.9*	2571	-6.5	13.3	17.9
CCN(CC)CCNC(=O)c1ccc2c(=O)n(C3CCCC3)c(=S)[nH]c2c1	-9.8	0.1	20853*	1.4	-0.8	-6.0
O=c1[nH]c(SCCc2ccccc2)nc2c1CCC2	nt	-0.3	3035	-1.3	-1.7	nt
CCCCCCCCC(=O)NNC(=O)c1c(O)c2ccccc2n(CC)c1=O	3.3	6.0	3940	39.3*	2.2	2.0
Cn1cc(-c2nnnn2-c2cccc(C(F)(F)F)c2)c(C(F)(F)F)n1	0.3	-2.6	24492*	-4.4	-1.8	1.4
CN(CCO)c1ccc(C=NNc2ccc([N+](=O)[O-])cc2S(=O)(=O)Nc2ccccc2C(=O)O)cc1	-11.1	-0.5	3468	-4.8	-3.4	40.5*
CCN(CC)C(=O)C1=C(C)NC(=S)NC1c1cn(-c2ccccc2)nc1-c1ccc(Cl)cc1 (configuration not stated)	-0.5	-0.5	23563*	-1.8	-0.6	-1.9
O=C(c1ccco1)N(CCCn1ccnc1)c1nc2c(F)cccc2s1	nt	nt	nt	nt	nt	71.8*
COc1ccc(OC)c(NC(=O)Cc2coc3ccc(C)cc23)c1	12.0	-1.0	9700	-17.2	-2.5	10.7
CCOc1ccc(NC(=O)C(C)Cn2cncn2)cc1 (configuration not stated)	nt	nt	nt	nt	nt	2.0
CC1(C)N=C(c2ccc(Cl)cc2Cl)C(=O)N1	3.6	2.8	22553*	2.2	2.2	-15.6
CC(C)c1ccc(C2N3CC4([N+](=O)[O-])CN2CC([N+](=O)[O-])(C3)C4(C)C)cc1 (configuration not stated)	4.1	0.2	2390	1.3	-3.4	-1.5
Cc1ccc(NC(=O)CSc2nc3c(c(=O)[nH]2)CCC3)cc1C	3.5	-1.5	17130*	-2.1	-2.0	-3.7
CC1CCN(S(=O)(=O)c2ccc(NC(=O)CCN3C(=O)c4ccccc4C3=O)cc2)CC1	1.6	2.1	19423*	0.2	-5.4	-6.4
Cc1cc(NC(=O)c2ccco2)n(-c2nc(-c3cccs3)cs2)n1	nt	nt	nt	nt	nt	-10.0
C/C(=C\c1ccc(N(C)C)cc1)[N+](=O)[O-]	2.7	5.1	22567*	0.3	2.8	0.6
SMILES	MazF activator	BoNT-A LC inh2	Bead autofluor	BoNT-F LC inh	Anthrax LF prot	PriA SSB inh
O=C(CCc1ccccc1)NC(=S)Nc1cc(C(F)(F)F)ccc1N1CCOCC1	-11.3	1.5	19113*	-2.4	-0.3	-12.3
COc1ccc(OCCNC(=S)Nc2cccc3ccccc23)cc1	-6.1	-0.4	22439*	-3.4	-2.2	22.9
O=C(NCc1cnn2ccccc12)c1ccc(-n2cccc2)cc1	nt	nt	nt	nt	nt	17.0
CCOC(=O)Nc1cc(N2CCCS2(=O)=O)ccc1OC	nt	nt	nt	nt	nt	-5.0
O=C(CSc1nc2ccc([N+](=O)[O-])cc2[nH]1)NCCc1ccccc1	2.0	6.1	20820*	3.2	-2.1	6.0
CC(=O)NC1(C(F)(F)F)NC(=O)N(CC(C)C)C1=O (configuration not stated)	-1.0	-0.1	4383	6.7	1.3	-24.9
Cc1cc2nc(-c3cccc(Br)c3)c(Cc3ccccc3)n2c(C)c1Br	nt	0.9	6229	-8.6	-2.2	nt
COc1ccc(-c2csc(CN3CCN(C(=O)COc4ccccc4F)CC3)n2)cc1	nt	nt	nt	nt	nt	16.0
Cc1cc2nc3ccc(=[N+](C)C)cc-3sc2cc1N	-12.1	61.4*	3584	-9.6	20.0	83.1*
C/C(CC(C)C)=N\NS(=O)(=O)c1ccc(C)c([N+](=O)[O-])c1	68.4*	-0.2	4628	2.4	-2.1	nt
Oc1cc2c(cc1O)[C@H]1c3ccc(O)c(O)c3OC[C@@]1(O)C2	231.3*	-3.1	3572	-4.9	0.8	-1.4
CC(C)NC(=O)Nc1nc2c(s1)CN(S(=O)(=O)c1ccc3c(c1)OCCO3)CC2	nt	nt	nt	nt	nt	9.0
Cc1cc(C(F)(F)F)c(C#N)c(SCC(=O)Nc2nc3ccccc3s2)n1	35.8	5.8	4300	3.3	4.1	-18.9
COc1cccc(NC(=O)N2CCS[C@H]2c2ccc(Cl)c(Cl)c2)c1OC	nt	nt	nt	nt	nt	-4.0
CCOn1c(=O)c(-c2cc3ccccc3o2)[n+]([O-])c2ccccc21	740.7*	14.1	4225	19.1	10.7	-10.5
COc1ccc(CCC(=O)O)c(OC)c1OC	nt	nt	nt	nt	nt	-16.0
CCCCNC(=S)NN=C1CCCCc2ccccc21	nt	nt	nt	nt	nt	5.6
CC1Oc2ccccc2N(CC(=O)NC2CC2)C1=O (configuration not stated)	0.4	0.8	3023	-1.5	-3.8	-3.8
COc1ccc(/C=N/n2cnnc2)cc1COc1ccccn1	-0.3	-1.1	23503*	-0.9	-1.2	nt
Cc1cccc(C(=O)Nc2nc(-c3ccccn3)cs2)c1[N+](=O)[O-]	nt	nt	nt	nt	nt	96.8*
COC(=O)c1cc(C(=O)NCC2CCCCC2)cc([N+](=O)[O-])c1	1.3	0.0	6011	-1.3	-1.1	1.0
Cc1cc(C)nc(N2CCC(C(=O)Nc3ccc4c(c3)OCO4)CC2)n1	-7.2	1.2	8733	5.9	-0.4	5.1
CCOC(=O)c1c(C)c(C(=O)OCC)n(C)c1C	1.8	2.1	3832	11.1	-4.6	-2.7
CO[C@@H](CNC(=O)C(=O)Nc1cccc(Cl)c1C)c1cccc(F)c1	nt	nt	nt	nt	nt	2.0
Cc1ccc(N2C(=O)CNC2=S)cc1	nt	nt	nt	nt	nt	13.0
SMILES	MazF activator	BoNT-A LC inh2	Bead autofluor	BoNT-F LC inh	Anthrax LF prot	PriA SSB inh
CS(=O)(=O)N(CC(O)Cn1cc(/C=N\O)c2ccccc21)c1ccc(Cl)cc1 (configuration not stated)	nt	nt	nt	nt	nt	4.0
O=C(Cn1c(=O)oc2ccccc21)N1CCC(c2cccs2)CC1	nt	nt	nt	nt	nt	-7.0
CCS(=O)(=O)C(=C(Nc1ccc(OC)cc1)Nc1ccc(OC)cc1)S(=O)(=O)CC	0.8	-2.5	22992*	-7.8	-7.1	3.3
Cc1ccc(S(=O)(=O)NCc2ccc3c(c2)cc(C)n3C)cc1	-1.4	80.6*	1200	-109.9	-73.9	26.4
CC(C)(C)CC(C)(C)Nc1c(-c2ccc(O)cc2)nc2cnccn12	2.0	-1.5	16574*	-0.7	-2.2	-3.3
CCC(CC)c1nnc(NC(=O)Oc2ccccc2)s1	1.1	4.0	5722	42.5*	6.6	-27.6
CC(C)(C)C1CCC(=NNS(=O)(=O)c2ccc(Br)cc2)CC1 (configuration not stated)	66.0*	2.4	2657	?	1.2	-8.5
